Assay outcomes as filed in PubChem BioAssay.
MITF act: increases MITF-driven TRPM1 promoter luciferase signal. SK-MEL-5 TRPM1-promoter luciferase, 24 h; % of positive control, neutral wells = 0. activation, % at 12.5 µM. 0.75% of 300,000 active. AID 588334;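 active = mean activation of at least 80% with every replicate also reaching 80%; inconclusive = mean reaches 80% but some replicate falls short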;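 note: 0% = neutral control wells and 100% = parthenolide positive control wells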
esBAF inh: SWI/SNF esBAF complex inhibition. mouse ES cells, Bmi1-luciferase knock-in reporter, 24 h; 100% = twice the neutral-well signal. AID 602393. 2% of 350,000 active. reporter increase, % at 12.5 µM; in the data active = activation above about 40%; inconclusive = no clear call, values can overlap the other calls;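 note: 0% = median of the plate's neutral control wells and 100% = double that signal; a rise in the Bmi1 reporter signal indicates esBAF inhibition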
Wnt bcat act: Wnt/beta-catenin pathway activation; Wnt/beta-catenin reporter cell assay, activator, plate reader; activation, % at 9.35 µM; 1.2% of 300,000 active; in the data active = activation above about 30%, passing the limit was not always enough; inconclusive = no clear call, values can overlap the other calls;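 note: 0% = neutral control wells and 100% = positive control wells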
HIV Env fusion: HIV envelope-mediated fusion inhibition. HeLa-JRFL Env/CEM21 cell fusion, luciferase. inhibition, % at 12.3 µM. 1.1% of 360,000 active;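 active = mean replicate inhibition score of at least 50 and every replicate individually at or above 50; inconclusive = only one of the two criteria met; inactive = mean below 50 and not all replicates reaching 50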;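 note: 0% = plate neutral controls and 100% = maraviroc near 300 nM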
miR122 inh: blocks miR-122 activity in Huh7 sensor cells. Huh7 miR-122 Renilla luciferase sensor, 48 h; neutral wells = 0, positive control = 100. activation (reporter increase), % at 12.5 µM. 0.3% of 340,000 active;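 active = mean replicate activation score at least 90 and every replicate individually at or above 90; inconclusive = only one of the two criteria met; inactive = neither criterion met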;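 note: higher luciferase means less miR-122 activity so hits act as miR-122 inhibitors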
* hit, by the source's call; i = inactive; ? = inconclusive; · = no result shown; ! = not confirmed by another sample; [ ] = remark or other dose. Hits are enriched below; roughly 3.4% of the tested compounds scored in any of these assays.

SMILES | MITF act | esBAF inh | Wnt bcat act | HIV Env fusion | miR122 inh
COC(=O)c1c(NC(=O)c2ccc(C)cc2)csc1C | · | · | 36* | -15 | 3
Cc1ccc(-c2csc(NC(=O)c3ccco3)n2)cc1C | · | 47* | 41* | -73 | -4
Cc1ccccc1/C=C/c1nc2ccccc2c(=O)[nH]1 | 40 | 21 | 39* | -114 | 4
CC(=O)c1ccc2c(c1)Cc1cc(C(C)=O)ccc1-2 | 93* | · | 46* | -90 | ·
S=C(N/N=C/c1cccs1)NC1CC2CCC1C2 (stereo unspecified) | · | · | 34* | 11 | 12
CN1C(=O)c2cc(NC(=O)Cc3cccs3)ccc2OC[C@@H]2O[C@@H](CC(=O)O)CC[C@H]21 | · | 5 | · | -6[16.7 µM] | -3[16.7 µM]
C[C@H](CO)N1C[C@H](C)[C@H](CN(C)CC2CCCC2)OCc2cnnn2CCCC1=O | · | 1 | · | · | 4[16.7 µM]
COc1ccc2oc(C(=O)CCC(=O)O)c(N)c2c1 | 4 | -5 | -1 | · | 0
Cc1ccc(C(=O)O/N=C(\N)c2cccc([N+](=O)[O-])c2)cc1 | 94* | 40 | -2 | · | -19
Cc1noc(C)c1S(=O)(=O)N(C)C[C@H]1OCCCC[C@H](C)Oc2ccc(NC(=O)C3CCCCC3)cc2C(=O)N([C@@H](C)CO)C[C@H]1C | · | -4 | · | -23[16.7 µM] | 10[16.7 µM]
CCN(CC)S(=O)(=O)c1cc(C(=O)N(C)CC(=O)Nc2ccc(Cl)cc2)ccc1Cl | -3 | -6 | -2 | 22 | 168*
O=c1oc(CCCO)cc2ccc(Br)cc12 | 8 | 3 | -1 | -113 | 1
COc1ccc(OC)c(Cc2nnc(CCC(=O)N3CCCCCC3)o2)c1 | 27 | 52* | 2 | -22 | 4
Cc1ccc(-c2noc(C3CCCN(C(=O)c4c(F)cccc4F)C3)n2)cc1 (stereo unspecified) | -5 | 9 | · | 37 | 5
Cc1cccc(N2C(=O)CC(N(O)c3ccccc3)C2=O)c1 (stereo unspecified) | · | 61* | 14 | -44 | 1
CC1=CC(C)(C)N(S(=O)(=O)c2ccc(C)cc2)c2cc(C)ccc21 | -39 | -21 | · | · | 94*
COc1ccc(S(=O)(=O)N(C)C[C@H]2OCCCC[C@@H](C)Oc3ccc(NS(C)(=O)=O)cc3C(=O)N([C@H](C)CO)C[C@H]2C)cc1 | · | 0 | · | 9[16.7 µM] | -5[16.7 µM]
C[C@H](CO)N1C[C@H](C)[C@@H](CN(C)C(=O)Nc2ccc(F)cc2)OCc2ccccc2-c2c(n(C)c3ccccc23)C1=O | · | 11 | · | 58*[16.7 µM] | ·
COc1ccc2oc(C(=O)N3CCCc4ccccc43)c(C)c2c1 | 68 | 75* | 0 | -59 | 13
Cc1ccc(C(=O)OCC(=O)NCc2ccco2)cc1 | 8 | -2 | · | -46 | 2
Cc1cc(C)nc(NC(=O)/C=C/c2ccc3c(c2)OCO3)c1 | 115* | 48* | 44* | -137 | -6
COC(=O)c1cc(-c2ccc(OC)c(OC)c2)n[nH]1 | -4 | 9 | -3 | · | -1
CCC(=O)c1ccc(N2CCN(C(=O)c3ccccc3F)CC2)c(F)c1 | -2 | · | -3 | 5 | ·
Cc1ccc(OC(=O)N(C)C[C@@H]2OCc3ccccc3-c3ccccc3C(=O)N([C@@H](C)CO)C[C@@H]2C)cc1 | · | -15 | · | · | ·
O=C(CSc1nc2ccc([N+](=O)[O-])cc2[nH]1)NC1CCCCC1 | 7 | -8 | -3 | · | 3
SMILES | MITF act | esBAF inh | Wnt bcat act | HIV Env fusion | miR122 inh
COc1ccc(O)c(-c2cc(-c3ccc(F)cc3)n[nH]2)c1 | 42 | 72* | ? | -54 | 7
CCN1[C@H](C(=O)N2CCc3ccccc3C2)[C@@H](CO)[C@@H]2Cn3c(cccc3=O)[C@@H]21 | · | -1 | · | · | 0[16.7 µM]
Cc1cc2[nH]c(=S)[nH]c2cc1C | -16 | -6 | -1 | -274 | -3
C[C@@H]1CN([C@H](C)CO)C(=O)Cc2cc(NC(=O)Nc3cccc4ccccc34)ccc2O[C@@H]1CN(C)Cc1ccc(Oc2ccccc2)cc1 | · | -4 | · | -52[16.7 µM] | -4[16.7 µM]
Cc1ccc(CN2CCN(C3CCCC3)C(CCO)C2)s1 (stereo unspecified) | 8 | -1 | 31* | -2 | -4
NC(=O)c1sc2nc3c(c(-c4cccs4)c2c1N)CCCCC3 | 4 | · | · | 126* | 15
COc1ccccc1OCCC(=O)Nc1ccc2c(c1)OCO2 | 12 | 18 | -2 | · | 12
O=C(Nc1ccccc1F)N1CCCCN2[C@H](C1)[C@@H](c1ccc(-c3cccnc3)cc1)[C@@H]2CO | · | · | · | · | 20[16.7 µM]
CCCOc1ccc(/C=C/C(=O)Nc2ccc([N+](=O)[O-])cc2)cc1 | -20 | 5 | -11 | 68* | -5
CN1C(=O)c2cc(NC(=O)c3cnccn3)ccc2OC[C@H]2O[C@@H](CC(=O)NC3CCC3)CC[C@@H]21 | · | 5 | · | · | -22[16.7 µM]
COc1cccc(-c2cnc3c(c2)C(=O)N([C@@H](C)CO)C[C@H](C)[C@H](CN(C)C(=O)CN(C)C)O3)c1 | · | -7 | · | -1[16.7 µM] | 63[16.7 µM]
O=C(COc1ccc(Cl)cc1Cl)NCCCN1CCOCC1 | -4 | -7 | · | -12 | ·
c1cnc2cc(-c3ccsc3)ncc2c1 | 42 | 22 | 27 | -11 | -3
CCNC(=O)C[C@H]1CC[C@H]2[C@H](COc3ccc(NC(=O)c4ccc(C(F)(F)F)cc4)cc3C(=O)N2C)O1 | · | 4 | · | -13[16.7 µM] | -4[16.7 µM]
Cc1ccnc(NC(=O)CCCOc2cc(=O)n(C)c3ccccc23)c1 | -6 | -5 | -1 | i | 183*!
CCOC(=O)N1CCN(c2ncnc3c2[nH]c2ccc(F)cc23)CC1 | -52 | -21 | -5 | 64* | -10
Cc1nn(Cc2ccccc2)c(Cl)c1C(=O)NCCc1ccccc1 | 60 | · | 47* | -39 | 2
Fc1ccc(-n2nnc(-c3nccs3)n2)cc1 | 43 | -19 | 27 | -139 | 136*
O=C(Nc1ccc(Cl)c(Cl)c1)N[C@@H]1CC[C@@H](CCn2cc(C3CCCCC3)nn2)O[C@H]1CO | · | 2 | · | -5[16.7 µM] | ·
CCCNC(=O)Nc1ccc2c(c1)C(=O)N(C)C[C@@H](OC)[C@@H](C)CN(C(C)=O)[C@@H](C)CO2 | · | -3 | · | 2[16.7 µM] | 1[16.7 µM]
COc1ccc(NS(=O)(=O)c2ccc(NC(=S)NC(=O)C(C)C)cc2)cc1 | -5 | 3 | · | · | ?
CCCNC(=O)C[C@H]1CC[C@@H]2[C@H](COC[C@@H](O)CN2C(=O)Nc2ccc3c(c2)OCO3)O1 | · | 8 | · | · | -1[16.7 µM]
COc1cc(C)ccc1OCc1cc(C(=O)N2CCCCCCC2)no1 | 63 | 55* | 20 | -39 | ·
COc1ccc(NC(=O)c2cc(C(C)C)on2)c(OC)c1 | 43 | 50* | 13 | -23 | 0
COc1cc(OC)c(C(=O)C=Cc2ccc(OC)c(OC)c2)c(OC)c1 | -22 | -1 | -3 | -23 | 3
Oc1ccc(-c2nnc(SCc3ccccc3)o2)cc1 | 114* | 49* | 17 | -70 | -2
COC(=O)c1ccc(NC(=O)Nc2ccc(F)cc2)cc1 | 64 | 60* | · | · | ·
CO[C@@H]1CN(C)C(=O)c2ccc(NC(=O)NC(C)C)cc2OC[C@@H](C)N(CCC(F)(F)F)C[C@@H]1C | · | -4 | · | -8[16.7 µM] | 3[16.7 µM]
